Results from PubChem BioAssay AID1981 (Southern Research Specialized Biocontainment Screening …, 2009).
In all, about 2,200 compounds went through this assay and about 480 (22%) were called active. A selection follows. Results with a measured potency or affinity are listed apart. Unmarked numbers belong to inactive results. How the calls were made is not given here.

Experiment: S. Typhimurium GFP fluorescence dose response in modified counterscreen for PhoP regulon inhibitor project (AID 1981);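 further: 0% = induced DMSO wells and 100% = uninduced wells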
Conditions: 4 h; series mostly up to 150 µM; inhibition: at the top concentration

**Q.** For `Cc1ccc2[nH]c3c(=O)n(CCc4cnc[nH]4)cnc3c2c1`, which “inhibition” value is on record?
**A.** 4.47%

**Q.** With `c1ccc(-n2cnc3cc(NCc4ccncc4)ccc32)cc1` as the compound, how does the “inhibition” value read?
**A.** 0.09%

**Q.** For `Cc1[nH]c2ccccc2c1C1=CCNCC1`, which “inhibition” value is on record?
**A.** 3.1%

**Q.** Which “inhibition” value does the source give for `CCOC(=O)C1CCCN(C(=O)c2sc3nc(C)nc(N4CCOCC4)c3c2C)C1` (stereo unspecified) here?
**A.** -11.8%

**Q.** Which “inhibition” value does the source give for `Cc1cc(C(=O)COC(=O)CNC(=O)c2ccco2)c(C)n1Cc1ccco1` here?
**A.** -20%

**Q.** With `CN(C)c1ccc(/C=N/c2cc(-c3ccccc3)nn2-c2ccccc2)cc1` as the compound, how does the “inhibition” value read?
**A.** -16.3%

**Q.** With `Cc1ccc(N2C(=O)CC(n3ccnc3)C2=O)cc1C` (stereo unspecified) as the compound, how does the “inhibition” value read?
**A.** 3.87%

**Q.** For `Cc1cc(NC(=O)c2cnn3cccnc23)no1`, which “inhibition” value is on record?
**A.** 5.39%

**Q.** With `COc1ccc(-c2cc(C(=O)Nc3cc(C)n(Cc4ccc(Cl)cc4)n3)no2)cc1OC` as the compound, how does the “inhibition” value read?
**A.** 3.32%

**Q.** For `O=C(NCCSCc1ccccc1)c1ccc(F)cc1`, which “inhibition” value is on record?
**A.** -11.2%

**Q.** Which “inhibition” value does the source give for `COC(=O)CN1C(c2ccc(OC)cc2)=Nc2ccc(Cl)cc2C1c1ccccc1` (stereo unspecified) here?
**A.** -9.48%

**Q.** With `Cc1ccc(-c2cc(C(=O)Nc3nccs3)c3ccccc3n2)o1` as the compound, how does the “inhibition” value read?
**A.** 37.3%

**Q.** Which “inhibition” value does the source give for `Nc1nc(N2CCN(C/C=C/c3ccccc3)CC2)nc2ccccc12` here?
**A.** -3.63%

**Q.** Which “inhibition” value does the source give for `O=C(O)CCC(=O)NCC1OCCc2ccccc21` (stereo unspecified) here?
**A.** 3.15%

**Q.** With `Cc1nc2ccccn2c1C(=O)N/N=C/c1ccccc1[N+](=O)[O-]` as the compound, how does the “inhibition” value read?
**A.** -3.37%

**Q.** Which “inhibition” value does the source give for `Cc1cc(/C=N\NC(=O)c2cccs2)c(C)n1-c1ccc2ncccc2c1` here?
**A.** 19.8%

**Q.** Which “inhibition” value does the source give for `COC(=O)c1cn(C(=O)c2cccs2)c2ccccc12` here?
**A.** -2.01%

**Q.** For `COc1c(/C=N/Nc2nc(N3CCCCC3)nc(N3CCCCC3)n2)cccc1[N+](=O)[O-]`, which “inhibition” value is on record?
**A.** -6.83%

**Q.** With `CCOC(=O)C(NC(=O)CC)(Nc1ccc(C(O)(C(=O)OCC)C(F)(F)F)cc1C)C(F)(F)F` (stereo unspecified) as the compound, how does the “inhibition” value read?
**A.** -14.8%

**Q.** For `CN(C(=O)c1ccc2c(c1)OCO2)C1(C(=O)NC2CCCCC2)CCCCC1`, which “inhibition” value is on record?
**A.** -4.9%

**Q.** With `O=C(CSc1nnc(Cc2ccccc2)o1)NCCc1ccccc1` as the compound, how does the “inhibition” value read?
**A.** -16.5%

**Q.** For `Cc1ccc(CNc2oc(-c3cccs3)nc2C#N)cc1`, which “inhibition” value is on record?
**A.** -4.93%

**Q.** For `COc1cccc2[nH]c3c(N4CCC(C)CC4)ncnc3c12`, which “inhibition” value is on record?
**A.** -13.9%

**Q.** Which “inhibition” value does the source give for `NCCCC[C@H]1CN=C(N)N1CCC12CC3CC(CC(C3)C1)C2` here?
**A.** 18.9%

**Q.** With `COCC(=O)N=Nc1c(O)[nH]c2ccccc12` as the compound, how does the “inhibition” value read?
**A.** -15.3%

**Q.** With `C(=N\N1CCN(C2c3ccccc3-c3ccccc32)CC1)/c1cccs1` as the compound, how does the “inhibition” value read?
**A.** 1.11%

**Q.** For `Cc1ccc(C(=O)Oc2ccc(C(=O)COC(=O)c3cnccn3)cc2)cc1`, which “inhibition” value is on record?
**A.** -14%

**Q.** With `O=[N+]([O-])c1ccc(CNC2CCCc3ccccc32)cc1` (stereo unspecified) as the compound, how does the “inhibition” value read?
**A.** 20.9%

**Q.** Which “inhibition” value does the source give for `COc1cc(C2Nc3cccc4cccc(c34)N2)cc(OC)c1O` here?
**A.** -22.2%

**Q.** With `CCOC(=O)CCCc1c[nH]c2ccccc12` as the compound, how does the “inhibition” value read?
**A.** -4.56%

**Q.** For `COc1ccc(-n2c(C)cc(C(=O)Cn3nc(C(=O)O)c4ccccc4c3=O)c2C)cc1`, which “inhibition” value is on record?
**A.** -19.3%
